Here are results for 12 molecules from PubChem BioAssay (NCATS).

Several values for one entry are separate records, joined by “and”; a condition that tells them apart may be missing. Identical values can stand only once. Records with an inconclusive call do not appear. Where a structure was tested more than once in an assay, its records may differ in their call. Activity calls are given as the source filed them. Calls come from the whole dose curve; as a rule, active = well fitted inhibition curve with a large enough effect; inconclusive = small, poorly fitted or top-dose-only effect; inactive = flat fitted curve, though single readings scatter.
Note: nearly all actives have a fitted effect of over 60% in size.

In the first assay the test system is W2. Description: qHTS profiling for inhibitors of Plasmodium falciparum proliferation (AID 504749).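 Note: 0% = DMSO vehicle and full inhibition = artemisinin control.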 As to conditions: P. falciparum in erythrocytes, SYBR Green DNA, 72 h; series mostly up to 28.7 µM. A digest of the protocol:
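Fluorescence of SYBR Green-bound parasite DNA, read at 485/535 nm, served as the growth measure. Infected erythrocytes were cultured with compound 72 h; artemisinin (0.29 uM) and DMSO wells defined the normalization range.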
Background: Quantitative high-throughput screening tests each substance at several concentrations.
Consider `CS(=O)(=O)c1ccc(C2=C(c3ccccc3)C(=O)OC2)cc1`, for which the Potency entry is “inactive”. The same measure, in the same setting: then `NS(=O)(=O)c1cc(Cl)c(Cl)c(S(N)(=O)=O)c1`, with “inactive”; and `COc1ccnc(CS(=O)c2nc3ccc(OC(F)F)cc3[nH]2)c1OC` (stereo unspecified), with “inactive”.

A further assay deals with CRL-7250. Description: Cytotoxic Profiling of Annotated Libraries Using Quantitative High-Throughput Screening (AID 1296008). For max response: % is set by controls: 0 for no effect and ±100 for the full control effect. Note: potency is the fitted concentration of half-maximal effect. To be noted: Five cell lines viability, CellTiter-Glo ATP luminescence, 48-72 h; max response: stronger effect = lower value. An outline of the steps:
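Compounds were pin-transferred onto cells and incubated 48 or 72 hr at 37 degree Celsius, 95% humidity. CellTiter-Glo was added, plates sat 10 min at room temperature, then ATP-coupled luminescence was imaged as the viability read-out.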
Turning to `CNC(=O)c1c(-c2ccc(F)cc2)oc2cc(N(CCO)S(C)(=O)=O)c(C3CC3)cc12`, the Potency is 11800 nM (active) and the max response was -2.04% (inactive).

On to `Cc1cnc(Nc2cccc(CN3CCOCC3)c2)nc1Nc1cccc(S(=O)(=O)NC(C)(C)C)c1`, for which the call was inactive. Turning to `CS(=O)(=O)c1ccc(C2=C(c3ccccc3)C(=O)OC2)cc1`, the max response was 3.58% (inactive) and 2.56% (inactive). Still for that read-out and setting: then `O=C(O)CCNc1cc(N2CCc3ccccc3CC2)nc(-c2ccccn2)n1`, with -1.59% (inactive) and -1.08% (inactive) and -1.74% (inactive).

Turning to `CCn1c(-c2nonc2N)nc2cncc(CNC3CCNCC3)c21`, the Potency was 7310 nM (active).

With `CC(C)CNc1ccnc(NCc2csc(-c3ccccc3)n2)n1`, the Potency was 1300 nM (active) and the max response is -19.9% (inactive). Consider `Cn1c(=O)c(-c2c(Cl)cccc2Cl)cc2cnc(Nc3cccc(C(=O)O)c3)nc21`, for which the Potency is 1160 nM (active).

Take `CC1(C)CC(=O)c2c(C(F)(F)F)nn(-c3ccc(C(N)=O)c(NC4CCC(O)CC4)c3)c2C1` (stereo unspecified): the Potency is 259 nM (active). Turning to `Cc1ccccc1-n1c(Cn2nc(-c3cccc(O)c3)c3c(N)ncnc32)nc2cccc(C)c2c1=O`, the Potency is 2640 nM (active) and the call was inactive. Take `COc1cc(Nc2nc3ccccc3nc2NS(=O)(=O)c2ccc(NC(=O)c3ccc(C)c(OC)c3)cc2)cc(OC)c1`: the max response is -27.1% (inactive) and -5.83% (inactive).
